Potency and outcome data for 22 compounds are collected here from PubChem BioAssay (NCATS).

Molecules are shown by their SMILES. Inconclusive results are not listed. The source made the active and inactive calls. Calls come from the whole dose curve; as a rule, active = well fitted curve in the direction sought with a large enough effect; inconclusive = small, poorly fitted or top-dose-only effect, or another doubt; inactive = no such curve, though single readings can be large; an effect the other way counts as inactive or inconclusive.

The nature of assay [1]: qHTS of pediatric cancer cell lines to identify multiple opportunities for drug repurposing: Confirmatory screen for TC32 cells (AID 1347118).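 Note: cells exposed to compound for 48 h before the read; nearly all actives have a fitted effect of over 65% in size.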 Note: potency is the fitted concentration of half-maximal effect. The gist of the method:
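qHTS, TC32, 48 h drug treatment, CellTiter-Glo luminescence as a proxy for metabolically active cells; primary top concentration 46 µM (MIPE 11-pt, NPC 8-pt); confirmatory 11-pt.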
Background: Quantitative high-throughput screening tests each substance at several concentrations.

Assay [2] is described as follows: qHTS of pediatric cancer cell lines to identify multiple opportunities for drug repurposing: Confirmatory screen for control Hh wild type fibroblast cells (AID 1347121). Note: nearly all actives have a fitted effect of over 70% in size. An outline of the steps:
(§1)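 Cells (500-1,000/well) rested 5 h, then received compounds for 48 h; metabolically active cells were measured by CellTiter-Glo luminescence. Final concentrations spanned up to 46 µM (MIPE, 11-point) or 0.59 nM-46 µM (NPC, 8-point) in primary screens, 11-point in follow-ups.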

Assay [3] can be described thus: qHTS of pediatric cancer cell lines to identify multiple opportunities for drug repurposing: Confirmatory screen for U-2 OS cells (AID 1347122). Note: nearly all actives have a fitted effect of over 65% in size. Note: potency is the fitted concentration of half-maximal effect. An outline of the steps:
as §1

Assay [4] in a line: qHTS of pediatric cancer cell lines to identify multiple opportunities for drug repurposing: Confirmatory screen for Rh18 cells (AID 1347125). Note: nearly all actives have a fitted effect of over 55% in size. Note: potency is the fitted concentration of half-maximal effect. The gist of the method:
as §1

The nature of assay [5]: qHTS of pediatric cancer cell lines to identify multiple opportunities for drug repurposing: Confirmatory screen for Rh30 cells (AID 1347126). Note: nearly all actives have a fitted effect of over 55% in size. Note: potency is the fitted concentration of half-maximal effect. The gist of the method: as §1
Assay [6] can be described thus: qHTS of pediatric cancer cell lines to identify multiple opportunities for drug repurposing: Confirmatory screen for OHS-50 cells (AID 1347128).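 Note: compound exposure lasted 48 h at 37 degrees C; nearly all actives have a fitted effect of over 55% in size.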 Note: potency is the fitted concentration of half-maximal effect. An outline of the steps: as §1
Assay [7] is described as follows: qHTS of pediatric cancer cell lines to identify multiple opportunities for drug repurposing: Confirmatory screen for SK-N-SH cells (AID 1347129).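 Note: cells exposed to compound for 48 h before viability read; nearly all actives have a fitted effect of over 60% in size.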 Note: potency is the fitted concentration of half-maximal effect. An outline of the steps:
as §1

In another assay the target is Furin (Homo sapiens) (UniProt P09958). The assay can be described thus: Furin counterscreen qHTS for Zika virus inhibitors (AID 1347149). Note: nearly all actives have a fitted effect of over 70% in size. Note: potency is the fitted concentration of half-maximal effect. An outline of the steps: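 Counterscreen measures cleavage of 2 microM BOC-RVRR-AMC, below its ~15 microM Km, by 5 nM full-length human furin at pH 7.0 after a 15-min compound preincubation. Inhibition derives from the 15-min fluorescence increase at 37C.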
Chain of Furin (Homo sapiens) (P09958 whole entry, looked up): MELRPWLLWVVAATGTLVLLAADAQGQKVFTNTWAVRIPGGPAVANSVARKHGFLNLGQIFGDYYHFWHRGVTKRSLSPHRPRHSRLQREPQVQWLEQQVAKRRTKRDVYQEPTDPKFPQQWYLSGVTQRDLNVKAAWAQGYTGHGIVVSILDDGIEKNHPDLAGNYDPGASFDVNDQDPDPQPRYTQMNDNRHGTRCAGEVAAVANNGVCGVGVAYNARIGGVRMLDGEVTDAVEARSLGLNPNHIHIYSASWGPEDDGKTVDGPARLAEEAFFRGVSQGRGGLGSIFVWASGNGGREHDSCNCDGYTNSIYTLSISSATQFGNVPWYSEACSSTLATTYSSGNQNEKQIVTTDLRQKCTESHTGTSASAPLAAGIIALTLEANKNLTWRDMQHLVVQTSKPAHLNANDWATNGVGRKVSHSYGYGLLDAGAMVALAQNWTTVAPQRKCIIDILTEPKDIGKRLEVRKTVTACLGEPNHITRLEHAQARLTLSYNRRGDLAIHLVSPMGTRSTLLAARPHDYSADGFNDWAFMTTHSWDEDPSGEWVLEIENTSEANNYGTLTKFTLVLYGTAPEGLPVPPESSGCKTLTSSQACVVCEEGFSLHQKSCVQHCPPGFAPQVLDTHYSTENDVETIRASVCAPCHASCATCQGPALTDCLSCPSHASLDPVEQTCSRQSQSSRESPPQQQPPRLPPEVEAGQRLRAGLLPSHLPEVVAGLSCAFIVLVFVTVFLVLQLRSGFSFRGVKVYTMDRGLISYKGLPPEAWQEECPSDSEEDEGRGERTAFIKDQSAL
In general terms: A counterscreen serves to expose hits that act by an unwanted route or on another target.

Assay [8] deals with Zika virus NS2B-NS3 protease (unlinked). Kind of assay: Optimization of GU AMC qHTS for Zika virus inhibitors: Unlinked NS2B-NS3 protease assay (AID 1347151). Note: nearly all actives have a fitted effect of over 80% in size. Note: potency is the fitted concentration of half-maximal effect. The gist of the method:
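Noncovalent complex of NS2B hydrophilic domain and NS3 protease domain, 25 nM final, in 10 mM Tris-HCl pH 8.0, 0.01% Tween 20. AMC fluorescence change over 15 min at room temperature was fitted to a 4-parameter Hill equation.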

For assay [9], the system named is Zika virus NS2B-NS3 protease. Kind of assay: Primary screen GU AMC qHTS for Zika virus inhibitors (AID 1347154). Note: nearly all actives have a fitted effect of over 70% in size. Note: potency is the fitted concentration of half-maximal effect. The gist of the method:
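Fluorogenic AMC-substrate cleavage by noncovalent NS2B-NS3 protease complex (25 nM, pH 8.0 Tris buffer with Tween 20) followed for 15 minutes at room temperature (~20% conversion). Percent inhibition from ex340/em450 signal change, fitted by 4-parameter Hill equation.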

The nature of assay [10]: ZIKV-mCherry secondary qHTS for Zika virus inhibitors (AID 1347158). Note: top concentration of the series differs between compounds. The gist of the method:
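Percent infection is the share of Hoechst-identified Vero nuclei with mCherry signal above 450 RFU (3 SD over negative controls). Cells were infected with recombinant ZIKV-mCherry at MOI 1 after compound addition and imaged 48–72 h later.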

Assay [11] can be described thus: qHTS of pediatric cancer cell lines to identify multiple opportunities for drug repurposing: Confirmatory screen for BT-37 cells (AID 1347117). Note: potency is the fitted concentration of half-maximal effect.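 Note: viability measured after 48 h of compound exposure; nearly all actives have a fitted effect of over 55% in size.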 An outline of the steps: as §1
Assay [12] can be described thus: qHTS of pediatric cancer cell lines to identify multiple opportunities for drug repurposing: Confirmatory screen for RD cells (AID 1347124).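 Note: cells exposed to compound for 48 h before viability readout; nearly all actives have a fitted effect of over 65% in size.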 Note: potency is the fitted concentration of half-maximal effect. The gist of the method:
as §1

Assay [13] has as its target N-terminal Xaa-Pro-Lys N-methyltransferase 1 (Homo sapiens) (UniProt Q9BV86). Kind of assay: qHTS Assay for Inhibitors of N-terminal methyltransferase 1 (NTMT1): LOPAC validation of the NTMT1 SAHH-coupled ThioGlo3 Assay (AID 1347143).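 Note: SAH from peptide methylation measured as thiol fluorescence via SAHH coupling and ThioGlo3; nearly all actives have a fitted effect of over 70% in size.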 Note: potency is the fitted concentration of half-maximal effect. The gist of the method: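 NTMT1 125nM + cpds (various conc.), 1 min RT; add SAM 100uM/SAHH 10uM/ThioGlo3 15uM (addition mix). SAHH-coupled thiol detection, Ex340/Em450, t0 and 30 min RT; signal normalized to background. LOPAC 1280-cpd pilot.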

Assay [14] concerns Zika virus NS2B-NS3 protease (linked construct). The assay can be described thus: Confirmatory screen NINDS AMC qHTS for Zika virus inhibitors (AID 1347152). Note: nearly all actives have a fitted effect of over 70% in size. Note: potency is the fitted concentration of half-maximal effect. An outline of the steps:
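Purified NS2B-NS3 protease with NS2B hydrophilic domain linked to NS3 protease domain by flexible linker, 1 nM final in 10 mM Tris-HCl pH 8.0, 0.01% Tween 20. Compounds preincubated 15 min, room temperature; Bz-Nle-KRR-AMC 10 microM (Km 18.3 µM); 15-min fluorescence change, 4-parameter Hill fit.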

For assay [15], the system named is Zika virus NS2B-NS3 protease (unlinked complex). The assay can be described thus: Confirmatory screen GU AMC qHTS for Zika virus inhibitors (AID 1347153).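 For Potency: enzyme at 25 nM with substrate at 10 µM below its Km of 18.3 µM; potency is the fitted concentration of half-maximal effect.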 Note: nearly all actives have a fitted effect of over 70% in size. The gist of the method: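 Fluorescence change (ex 340/em 450 nm) over 15 min, ~20% substrate conversion, normalized to no-inhibitor and no-enzyme controls, then Hill-fitted. Unlinked protease at 25 nM; AMC peptide 10 µM.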

The nature of assay [16]: Confirmatory screen GU Rhodamine qHTS for Zika virus inhibitors qHTS (AID 1347157). Note: nearly all actives have a fitted effect of over 70% in size. An outline of the steps: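 In dose–response format, inhibition of unlinked protease (25 nM) was measured with 1.5 microM bis-peptide Rhodamine110 substrate. Aprotinin served as the intraplate control.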

Chain of N-terminal Xaa-Pro-Lys N-methyltransferase 1 (Homo sapiens) (Q9BV86 whole entry, looked up): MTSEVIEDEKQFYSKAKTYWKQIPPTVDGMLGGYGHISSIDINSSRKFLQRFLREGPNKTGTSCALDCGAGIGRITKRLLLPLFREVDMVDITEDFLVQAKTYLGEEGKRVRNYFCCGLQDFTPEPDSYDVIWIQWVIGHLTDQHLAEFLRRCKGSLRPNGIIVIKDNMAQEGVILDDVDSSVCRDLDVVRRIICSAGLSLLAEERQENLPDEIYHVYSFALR

Consider `COC(=O)Nc1nc2ccc(C(=O)c3ccccc3)cc2[nH]1`, for which the Potency was 369 nM (active) in assay [1], 1.85 µM (active) in assay [3] and 2.93 µM (active) in assay [6]. The Potency entry (in [2]; in assay [4]; in [5]; in [7]; in the assay with Furin (Homo sapiens); in assay [8]) was “inactive” throughout. For the same compound, in [9], the Potency result was “inactive”. Besides, in assay [10], the compound was called inactive.

For `COC(=O)Nc1nc2ccc(Sc3ccccc3)cc2[nH]1`, the Potency was 1.85 µM (active) in assay [11]; 827 nM (active) in assay [1]; 3.69 µM (active) in [3]; 2.08 µM (active) in assay [12]; 1.31 µM (active) in assay [6]; 5.9 µM (active) in assay [7]. Moreover, the Potency entry in [5] and in assay [9] was “inactive” each time.

On to `Nc1nc(N)c2nc(CNc3ccc(C(=O)NC(CCC(=O)O)C(=O)O)cc3)cnc2n1` (configuration not stated), for which the Potency in assay [1] was 329 nM (active); in [6] it was 0.369 µM (active); in assay [13], 56.2 µM (active); in the assay with Furin (Homo sapiens) it was 19.1 µM (active); in assay [8] it was 26.7 µM (active); in assay [14] it was 27.1 µM (active). Moreover, in assay [9], the Potency was 21.5 µM (active). For the same compound, the Potency entry in assay [2], in [3], in assay [4], in assay [5] and in [7] was “inactive” in each case.

Take `NC(=O)c1cccc(N)c1`: the Potency result in assay [13] and in [9] was “inactive” in each case.

With `CCCc1nc(C)c2c(=O)[nH]c(-c3cc(S(=O)(=O)N4CCN(CC)CC4)ccc3OCC)nn12`, the Potency result (with Furin (Homo sapiens); in assay [14]; in assay [15]) was “inactive” each time.

For `NS(=O)(=O)c1cc2c(cc1Cl)NC(C(Cl)Cl)NS2(=O)=O` (configuration not stated), the Potency entry in assay [9] is “inactive”.

For `Nc1nc(N)nc(-c2cc(Cl)ccc2Cl)n1`, the Potency entry in assay [11], in [2], in assay [12], in assay [4], in assay [5] and in [6] was “inactive” each time. Moreover, the Potency result in assay [7] and in [9] was “inactive” in each case.

Consider `O=C(O)c1cn(C2CC2)c2cc(N3CCNCC3)c(F)cc2c1=O`, for which the Potency (with Furin (Homo sapiens); in assay [14]) was 24.1 µM (active) throughout.

For `CC(C)OC(=O)OCOP(=O)(CO[C@H](C)Cn1cnc2c(N)ncnc21)OCOC(=O)OC(C)C`, in assay [9], the Potency entry was “inactive”.

Turning to `CCN(C)C(=O)Oc1cccc([C@H](C)N(C)C)c1`, the Potency entry in assay [9] was “inactive”.

Regarding `CCn1cc(C(=O)O)c(=O)c2cc(F)c(N3CCNCC3)cc21`, the figures for the Potency (with Furin (Homo sapiens); in [14]) were 17.1 µM (active) and 27.1 µM (active), respectively.

For the compound `CCCCS(=N)(=O)CCC(N)C(=O)O` (configuration not stated), the Potency result in assay [13], in assay [8] and in assay [9] was “inactive” each time.

As for `O=C(O)c1ccc(-n2nc(-c3ccccc3O)nc2-c2ccccc2O)cc1`, the Potency entry (in the assay with Furin (Homo sapiens); in assay [14]; in [15]; in assay [9]) was “inactive” each time.

On to `CCC(=O)O[C@]1(C(=O)SCF)[C@H](C)C[C@H]2[C@@H]3C[C@H](F)C4=CC(=O)C=C[C@]4(C)[C@@]3(F)[C@@H](O)C[C@@]21C`, for which the Potency result in assay [11], in assay [1], in assay [2], in assay [6], in [7] and in assay [9] was “inactive” throughout.

As to `O=S(=O)(O)CCS`, the Potency entry in assay [1], in assay [3], in assay [4], in assay [5], in assay [7] and in [9] was “inactive” in each case.

With `OCc1ccc(-c2nn(Cc3ccccc3)c3ccccc23)o1`, the Potency in [13] is 28.2 µM (active); in the assay with Furin (Homo sapiens) it was 27.1 µM (active); in assay [8], 23.8 µM (active); in assay [14], 24.1 µM (active); in assay [15] it was 24.1 µM (active); in assay [9], 30.4 µM (active).

As for `NC(=O)c1ccc2[nH]ccc2c1`, the Potency entry in assay [13] and in [9] was “inactive” in each case.

For the compound `CC1=CC(=O)c2ccccc2C1=O`, in [9], the Potency result is “inactive”.

As to `CC(C)(Sc1cc(C(C)(C)C)c(O)c(C(C)(C)C)c1)Sc1cc(C(C)(C)C)c(O)c(C(C)(C)C)c1`, the Potency entry (in the assay with Furin (Homo sapiens); in [9]) was “inactive” each time. The compound was called inactive in assay [16].

As to `Oc1c(Cl)cc(Cl)c2cccnc12`, the Potency in assay [11] is 18.5 µM (active); in assay [1] it was 8270 nM (active); in assay [3], 9.27 µM (active); in [12], 13.1 µM (active); in [5], 18.5 µM (active); in assay [7] it was 20.9 µM (active). The Potency entry in assay [9] is “inactive”.

For the compound `CCN1CCCC1CNC(=O)c1cc(S(N)(=O)=O)ccc1OC` (configuration not stated), the Potency in [13] was 56.2 µM (active). The Potency entry in assay [8] and in [9] was “inactive” in each case.

Consider `CC(=O)[C@H]1CC[C@H]2[C@@H]3CCC4=CC(=O)CC[C@]4(C)[C@H]3CC[C@]12C`, for which the figures for the Potency in assay [1], in [4] and in [6] were 5220 nM (active), 23.3 µM (active) and 26.1 µM (active), respectively. Moreover, the Potency entry in [8] and in assay [9] was “inactive” throughout.
